Source: PubChem
Rin1 Abl inh = human Rin1-Abl interaction inhibition | 360,000 tested, 0.4% active | inhibition, % at 7.35 µM | TR-FRET Rin1/Abl binding, biochemical | AID 588664; in the data active means inhibition above about 5%, passing the limit was not always enough
p97 inhibitor = human p97 ATPase inhibition; P55072; recombinant p97 ATPase, Kinase-Glo ATP luminescence, 3 h; inhibition, % at 8 µM; 220,000 tested, 0.42% active; AID 1481; in the data active means inhibition above about 15%;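 further: 0% = DMSO vehicle and 100% = wells lacking enzyme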
PREPL inh = human PREPL enzyme inhibition. Q4J6C6. recombinant PREPL, fluorescence polarization activity-based probe. inhibition, % at 5.96 µM. 320,000 tested, 0.68% active. AID 2751; in the data active means inhibition above about 43%;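 further: 0% = enzyme with DMSO and 100% = wells lacking enzyme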
Hck-Nef inh = human Hck-Nef kinase inhibition. P08631. Recombinant Hck-YEEI plus Nef, Z-Lyte FRET kinase assay. inhibition, % at 20 µM. 220,000 tested, 0.68% active. AID 463187;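 active means Hck-Nef kinase inhibition above about 50%, limit read from the data; inactive means inhibition below that limit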;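 further: 0% = DMSO with Hck plus Nef and 100% = Hck alone without Nef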
Target sequence (P08631 whole entry, looked up): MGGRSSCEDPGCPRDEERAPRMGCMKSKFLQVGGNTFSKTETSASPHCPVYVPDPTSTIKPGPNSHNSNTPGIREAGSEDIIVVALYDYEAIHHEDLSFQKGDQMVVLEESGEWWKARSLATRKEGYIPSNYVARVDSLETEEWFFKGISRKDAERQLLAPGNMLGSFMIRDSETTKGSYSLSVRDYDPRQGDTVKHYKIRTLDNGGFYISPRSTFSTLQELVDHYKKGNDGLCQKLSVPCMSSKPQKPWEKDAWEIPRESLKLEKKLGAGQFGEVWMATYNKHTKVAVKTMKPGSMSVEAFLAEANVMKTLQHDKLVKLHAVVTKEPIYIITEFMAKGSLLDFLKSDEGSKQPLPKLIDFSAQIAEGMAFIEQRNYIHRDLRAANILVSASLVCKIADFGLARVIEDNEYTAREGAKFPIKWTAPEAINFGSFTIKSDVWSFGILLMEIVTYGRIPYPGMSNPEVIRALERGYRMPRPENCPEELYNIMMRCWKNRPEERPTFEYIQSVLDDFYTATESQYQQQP
LYPLA1 inh = counter-screen for PME1 inhibitors: inhibitors of human LYPLA1; recombinant LYPLA1, FP-Rh probe fluorescence polarization; AID 2174; inhibition, % at 5.9 µM; O75608; 320,000 tested, 0.16% active;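 active means inhibition above the mean of all tested compounds plus 3 SD, set per campaign, cut at about 14% in these data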;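 further: inhibitors block serine hydrolase probe labeling of LYPLA1 so polarization falls; 0% = enzyme with DMSO and 100% = wells lacking LYPLA1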
LYPLA2 counter = LYPLA2 (human) inhibition in PME1 counter-screen; O95372; recombinant LYPLA2, FP-Rh probe fluorescence polarization; inhibition, % at 5.9 µM; 320,000 tested, 0.38% active;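 active means inhibition above the screen-wide mean plus 3 SD, limit set per campaign, cut at about 26% in these data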;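 further: 0% = LYPLA2 with DMSO and 100% = wells lacking LYPLA2 enzyme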
LYPLA2 conf = LYPLA2 (human) inhibition, confirmation counter-screen | shares compounds with LYPLA2 counter | recombinant LYPLA2, FP-Rh probe fluorescence polarization | inhibition, % at 5.9 µM | 1,100 tested, 72% active;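 active means mean inhibition across replicates above the hit cutoff set in the primary screen, cut at about 26% in these data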;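 further: blocked labeling of the enzyme by serine hydrolase FP-Rh probe lowers polarization; 0% = enzyme with DMSO and 100% = wells lacking LYPLA2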
LYPLA2 ABPP = blocks human acyl-protein thioesterase 2 in gel ABPP | shares compounds with LYPLA2 counter | rhLYPLA2 in mouse brain proteome, gel ABPP FP-Rh | inhibition, % at 20 µM | 150 tested, 30% active;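 active means inhibition of LYPLA2 enzyme probe labeling above about 50%, limit read from the data; inactive means inhibition below that limit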;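 further: loss of FP-Rh probe labeling of the LYPLA2 gel band measured as band density; 0% = DMSO only control band and 100% = blank gel background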
An asterisk follows results filed as active; . = not tested or not shown. A selection: hits, their analogues and other compounds. The true share with any hit is near 1.7%.

SMILES	Rin1 Abl inh	p97 inhibitor	PREPL inh	Hck-Nef inh	LYPLA1 inh	LYPLA2 counter	LYPLA2 conf	others
O=C(CN1C(=O)NC2(CCCC2)C1=O)N1CCN(c2ccccc2Cl)CC1	2	.	-1	.	1	-5	.
COc1ccccc1CC(=O)Nc1nc(-c2ccc(F)c(F)c2)cs1	-1	.	-44	.	-14	-21	.
Cc1ccc([C@H]2C[C@@H](O)[C@H](n3cc(C4CC4)nn3)CN2CC2CCCCC2)cc1	-4	.	.	.	.	.	.
Cn1nccc1C(=O)N1CCCC(N2CCN(c3cccc(C(F)(F)F)c3)CC2)C1 (stereo not given)	0	.	4	.	4	54*	52*	LYPLA2 ABPP=37
CCOc1ccc(Nc2cc(C)c3ccccc3n2)cc1	3	.	17	.	0	3	.
CN(C)S(=O)(=O)c1ccc(S(=O)(=O)Nc2ccc3c(c2)oc2ccccc23)cc1	0	3	-38	0	-7	-8	.
COc1ccc(OCCOc2ccc(S(=O)(=O)N3CCCC3)cc2[N+](=O)[O-])cc1	4	.	15	.	-2	30*	30*
O=C(O)CN1C(=O)c2ccc(Oc3ccc([N+](=O)[O-])cc3)cc2C1=O	0	.	2	.	-1	5	.
Cc1ccc(N/C=C(\C#N)c2ccc(OCCCF)cc2)cc1	-1	-2	6	1	-2	65*	75*	LYPLA2 ABPP=52*
O=C(N/N=C\c1c(O)ccc2ccccc12)c1ccc(O)cc1	3	.	12	.	-15	-26	.
Cc1ccc(NC(=O)CN2C(=O)S/C(=C\c3cc(C)n(-c4ccc(C(=O)O)cc4)c3C)C2=O)cc1	-1	-2	17	7	-5	42*	43*
Cc1cc(OCC(=O)NCC(c2ccc(F)cc2)N2CCOCC2)ccc1Cl (stereo not given)	1	.	18	.	2	3	.
COc1ccccc1C(=O)COC(=O)c1ccc(-n2cnnn2)cc1	-1	.	-2	.	8	32*	24
Cc1cccc(Sc2ccc([N+](=O)[O-])cn2)c1	-1	4	11	3	0	29*	28*
COc1ccccc1NC(=O)Cn1cnc2sc(C(=O)NCc3ccco3)c(C)c2c1=O	-1	2	-1	-21	0	64*	57*	LYPLA2 ABPP=49
CCN(CC)CCCNC(=O)c1sc2ncn(CC(=O)Nc3ccc(C)c(Cl)c3)c(=O)c2c1C	0	1	15	23	-3	38*	40*
CC(Oc1ccc(F)cc1)C(=O)Nc1cccc(S(=O)(=O)N(C)c2ccccc2)c1 (stereo not given)	-3	.	.	.	.	.	.
O=C(O)c1ccc(Nc2ncnc3scc(-c4ccccc4)c23)cc1	-2	10	-2	19	-1	2	.
COc1ccc(N2CCN(C(=O)c3ccc(N(C)S(=O)(=O)c4ccc(C)cc4)cc3)CC2)cc1	3	6	18	24	6	50*	55*	LYPLA2 ABPP=3
NNC(=O)CNC(c1ccccc1)c1cc(Br)ccc1NC(=O)c1ccc(Br)cc1 (stereo not given)	-2	10	-15	3	-3	-10	.
COc1cccc(NC(=O)COC(=O)c2c(C)nn(-c3ccccc3)c2C)c1	2	.	3	.	-5	49*	42*
N#C/C(=C\N1CCN(Cc2ccc3c(c2)OCO3)CC1)c1nc2ccccc2s1	3	4	18	1	11	50*	53*	LYPLA2 ABPP=40
O=C(c1ccc(CSc2nc3ccncc3[nH]2)cc1)N1CCN(c2cccc(Cl)c2)CC1	-2	8	-16	-8	-1	33*	31*
Cc1ccc(OCC(=O)NCc2ccccc2)c([N+](=O)[O-])n1	-4	3	3	1	3	54*	-5
O=C(CCCN1C(=O)c2cccc3cccc(c23)C1=O)N1CCN(c2ccccc2)CC1	-2	-1	-138	0	6	37*	40*
SMILES	Rin1 Abl inh	p97 inhibitor	PREPL inh	Hck-Nef inh	LYPLA1 inh	LYPLA2 counter	LYPLA2 conf	others
O=C(CSc1nc(=O)[nH]c2c1CCCC2)Nc1ccc(F)cc1F	3	.	-7	.	2	0	.
COc1ccc(CCNCc2ccc(OCc3ccccc3)cc2)cc1	3	.	-37	.	1	32*	30*
CCOCCC(=O)Nc1nnc(CCc2ccccc2)s1	-3	.	.	.	.	.	.
CCOC(=O)c1ccc(NC(=S)N2CCCC2c2ccc(OC)c(OC)c2)cc1 (stereo not given)	0	-2	10	1	0	30*	25
CN(C)c1ccc(-c2noc(C3CCN(S(=O)(=O)c4ccc(C(=O)O)cc4)CC3)n2)cc1	-1	-3	9	1	5	30*	29*
Cc1cc(C)cc(C(=O)NC(=S)Nc2ccc(Cc3ccncc3)cc2)c1	-2	3	1	3	-2	34*	41*
CC(=O)Nc1nnc(S(=O)(=O)N2CCN(c3ccc([N+](=O)[O-])cc3Cl)CC2)s1	-1	.	-60	.	3	13	.
O=C(CSc1ccccn1)N1CCN(c2ncc(C(F)(F)F)cc2Cl)CC1	-1	2	19	9	5	-8	.
CC1CCC2(CC1)NC(=O)N(CC(=O)Nc1cccc(S(=O)(=O)N(C)c3ccccc3)c1)C2=O (stereo not given)	-3	.	.	.	.	.	.
CC(CNc1ccc(Cl)cc1)(CNc1ccc(Cl)cc1)[N+](=O)[O-]	6	.	.	.	.	.	.
COc1ccc(NC(=O)N(C)C[C@H]2Oc3ccc(NC(=O)C4CC4)cc3CC(=O)N([C@@H](C)CO)C[C@@H]2C)cc1	-1	.	11	.	.	.	.
CCOC(=O)N1CCN(S(=O)(=O)c2ccc(F)c(C(=O)Nc3cccc(Cl)c3C)c2)CC1	-1	-1	5	2	2	40*	41*
O=[N+]([O-])c1ccc(N2CCN(c3ccc([N+](=O)[O-])cc3CO)CC2)c(CO)c1	-3	.	37	.	4	27*	30*
Cc1ccccc1NC(=O)CC1C(=O)Nc2ccccc2N1CC(=O)N(C)C1CCS(=O)(=O)C1 (stereo not given)	4	.	9	.	-2	-6	.
COc1ccccc1C(=O)NC(=S)Nc1ccc(N2CCN(C(=O)c3ccco3)CC2)cc1	3	.	33	.	2	27*	26
COc1cc(NC(=O)Cn2cnc3c(SC)nc(N)nc32)cc(OC)c1OC	-1	.	23	.	.	.	.
O=C(CCC(=O)N(CC(=O)NC1CCCC1)c1cccc(F)c1)Nc1nccs1	2	.	-4	.	-3	-5	.
